Laboratory results from ChEMBL document CHEMBL3988442, “University of Dundee, Small-Polar-MMV Screening Library” (2021).
Among all 48,000 compounds or so, about 13,000 (27%) showed an effect of 50% or more. This is one part of the list.

The compounds below were run on Wolbachia pipientis (assay: Anti-Wolbachia Cell-Based Screen). Conditions: 5 µM.
Assay type: functional
Parameters: scale not given: in the data most compounds retested in dose-response had high values

| Structure (SMILES) | Percent Effect |
| --- | --- |
| CC(=O)Nc1ccc(OCc2noc(C(=O)N3CCCCC3)n2)cc1 | 122.5% |
| CCc1cnc(CN2CCCC2c2noc(C3CC3)n2)o1 (stereo unspecified) | 2.963% |
| Fc1cccc(N2CCCC3(C2)CN(c2cnccn2)CCO3)c1 (stereo unspecified) | 1.052% |
| O=C(NS(=O)(=O)c1cnn(-c2ccccc2F)c1)c1ccoc1 | 8.506% |
| Cc1nc(CN2CCN(C(=O)COCc3ccccc3)CC2)no1 | 3.654% |
| COC(=O)c1cccc(C(=O)N2CCN(c3ccc(OC)cc3)CC2)n1 | 142.3% |
| CS(=O)(=O)NC1CCN(C(=O)NCCc2ccccc2F)CC1 | 4.744% |
| CC(C)c1nc(CN(C)C(=O)CNS(=O)(=O)c2cccs2)cs1 | -16.12% |
| O=C(O)c1ccc2[nH]cc(CN3CCOCC3)c2c1 | -9.058% |
| CN(C)CC1CSCCCN1C(=O)Nc1ccc(C(C)(C)C)cc1 (stereo unspecified) | -13.3% |
| CCN(CC)CC(=O)N1CCCCC1c1nc(C)cs1 (stereo unspecified) | 131.2% |
| CC(C)C(=O)Nc1ccc(Sc2nncn2C)c(Cl)c1 | 7.85% |
| Cc1csc(N2CCN(CCCN3CCCC3=O)CC2)n1 | -4.511% |
| Cc1cccc(C(C)(C)NC(=O)CS(=O)(=O)CC(C)C)c1 | 15.34% |
| O=C(NCCc1cccc(F)c1)c1nc2c(s1)CCCN2C(=O)C1CC1 | 109.4% |
| Cn1cc(CN2C[C@@H](N3CCCC3=O)[C@H]3OCCC[C@H]32)cn1 | 16.86% |
| N#Cc1cccc(-c2ncnn2CC2(O)CCCCC2)c1 | 2.299% |
| CC(C)n1nc(CN(C)C)c2c1CN(C(=O)CC1CC1)CC2.O=C(O)C(F)(F)F | -12.31% |
| CN1CCN([C@@H]2CN(C(=O)c3ccsc3)[C@@H]3CCCO[C@H]23)CC1 | -4.041% |
| COc1ccc(-n2cccn2)c(CN2CCOCC(CN(C)C)C2)c1 (stereo unspecified) | -24.66% |
| CC(=O)N1CCN(c2cc(-n3cnc(C)c3C)nc(C)n2)CC1 | -7.107% |
| COc1ccc(COCC(O)CN(C)c2ccc(C)cc2C)cc1 (stereo unspecified) | 10.8% |
| O=C(NCCC(=O)N1CCCc2ccccc21)c1c(F)cccc1F | 120% |
| CC(C)CN1CCS(=O)(=O)[C@@H]2CCN(S(=O)(=O)c3ccccc3)CC[C@@H]21.O=C(O)C(F)(F)F | -6.866% |
| Cc1csc2c(=O)n(C(C)Cc3cccnc3)cnc12 (stereo unspecified) | 4.44% |
| CCN(CCNC(=O)c1ccccc1OCCOC)C1CC1 | 11.11% |

| Structure (SMILES) | Percent Effect |
| --- | --- |
| COc1ccc(N(CCC(N)=O)C(=O)CSc2ccc(F)c(F)c2)cc1 | 6.569% |
| Cc1ccc(=O)n(CC2(O)CCN(Cc3cc(C)c(O)c(C)c3)CC2)n1.O=C(O)CC(O)(CC(=O)O)C(=O)O | -13.33% |
| CC(C)NC(=O)c1ccc(NC(=O)NC(C)c2ccccn2)cc1 (stereo unspecified) | -7.886% |
| COc1c(C2CCCN2C(=O)c2ccc(Cl)o2)c(C)nn1C (stereo unspecified) | 6.578% |
| CC(NC(=O)c1cnccn1)c1nnc2ccccn12 (stereo unspecified) | -8.378% |
| CN1C[C@@H](N)C[C@H]1c1nc(-c2ccc3c(c2)OCO3)no1 | -7.718% |
| COc1ccccc1Oc1ncccc1CNC(=O)CN1CCCC1=O | -22.72% |
| COc1c(CNC2CCC(O)CC2)c(C(C)C)nn1C (stereo unspecified) | 106.7% |
| Cc1nc(C)c(CN2CCOC(CN(C)c3cccnn3)C2)s1 (stereo unspecified) | -0.1768% |
| COc1ccc(-n2ccc(C(=O)NCCN3CCCCC3)n2)cc1 | 102.6% |
| CC(C)NC(=O)N1CCC2(CCCO2)C1 (stereo unspecified) | 5.792% |
| COc1ccc(OC)c(CN(Cc2ccco2)Cc2[nH]cnc2C)c1.O=C(O)CC(O)(CC(=O)O)C(=O)O | 125% |
| Cc1ncoc1C(=O)N1CCn2c(COCC3CC3)cnc2C1C (stereo unspecified) | -11.18% |
| CCNc1ccnc(-c2ccnc3c2ccn3C)n1 | 5.655% |
| Cc1nc(N2CCN(C(=O)c3cccs3)CC2)cc(-n2cccc2)n1 | 0.4402% |
| CCCc1nc(CN2CCc3c(ncn3C3CC3)C2)cs1 | 72.74% |
| O=C(O)C(F)(F)F.c1csc(CN2CCc3onc(Cn4cccc4)c3C2)c1 | -13.64% |
| CCc1nc2c(N3CCC4(CC3)CC(=O)N(CC)C4)ncnc2o1 | -6.459% |
| CCCN1C[C@H]2CC[C@@H]1CN(Cc1ccc(-n3cccn3)cc1)C2 | 12.23% |
| CC(C)NC(=O)c1cnc(Sc2nccn2C)c(Cl)c1 | 7.154% |
| Cc1ccc(CC(=O)NCC(Cc2ccc(F)cc2)C(N)=O)cn1 (stereo unspecified) | 110.1% |
| CCN(Cc1nc(Cc2ccccc2)no1)C1CC1 | 93.91% |
| CN(CCNC(=O)Nc1ccncc1)C1CCCCC1 | -10.45% |
| Cc1cc2c(=O)n(CC(=O)N3CCn4cccc4C3C(C)C)cnc2s1 (stereo unspecified) | 139.9% |
| O=C1COC2(CCN(Cc3ccncc3)CC2)CN1CC1CC1 | -5.616% |
